# Inconclusive results are not listed. Calls of active or inactive are those of the source. Calls follow the shape of the dose curve; as a rule, active = well fitted cell-killing curve with a large enough effect; inconclusive = small, poorly fitted or top-dose-only effect; inactive = flat fitted curve, though single readings scatter.
# Assay: HBEC Cell Viability Secondary Assay for qHTS Assay for Epigenetic Modulators
# Details: HBEC normal bronchial cells viability, ATP luminescence, 72 h
# Excerpt: NIH Molecular Libraries Screening Centers Network [MLSCN] NIH Chemical Genomics Center [NCGC] MLSCN Grant: 1 X01 MH079860-01 Assay Provider: Elisabeth D. Martinez, University of Texas SW Medical Center NCGC Assay Overview: This secondary assay characterizes selected actives identified in the qHTS of the Locus Derepression (LDR) assay (PubChem AID 1865). The LDR assay detects the derepression of a GFP reporter that is stably integrated in a region of the genome of murine c127i mammary cells that is presumably silenced. Compounds that cause derepression of the locus to express GFP are identified by enumerating GFP positive cells using a laser-scanning microplate cytometer. […] Cell viability was measured using a luminescence-based detection reagent that measures cellular ATP levels.
# NCGC Assay Protocol Summary HBEC cells were seeded at 125 cells/5 uL/well in white, solid bottom, 1536 well plates (Greiner). […] Plates were incubated 72 hours at 37deg C and 5% CO2, then 3.5 uL/well CellTiter-Glo(R) (Promega) detection reagent was added, plates were incubated at ambient temperature for 10 minutes and luminescence was measured by a ViewLux (Perkin Elmer) reader. […] A quantitative high-throughput screen identifies potential epigenetic modulators of gene expression. […] A quantitative high-throughput screen identifies potential epigenetic modulators of gene expression. […]
row,Structure (SMILES),Potency
1,COc1ccc(OC)c(N2C(=O)NC(=O)/C(=C\c3ccc([N+](=O)[O-])s3)C2=O)c1,28.1 µM (active)
2,O=C1NC(=O)N(CCc2ccc(F)cc2)C(=O)/C1=C/C=C/c1ccccc1,7.91 µM (active)
